# Source: PubChem BioAssay
# An excerpt weighted towards active compounds, which were near 19% of everything screened.
# TDP1 cell noCPT – qHTS for Inhibitors of human tyrosyl-DNA phosphodiesterase 1 (TDP1): qHTS in cells in absence of CPT; DT40 Tdp1-/- hTDP1 cells, no CPT, ATP luminescence, 48 h; Potency, µM (top dose mostly 46.2 µM), for inactives: top-dose activity change, negative = growth inhibition, most hits filed as inhibitors; 420,000 compounds, 15% hits; further: nearly all actives have a fitted effect of over 55% in size
#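 Compound effects on proliferation are scored in DT40 Tdp1-/-;hTDP1 cells in the absence of CPT. ATP levels (CellTiter-Glo luminescence) are recorded after a ≥48 hr, 37 °C incubation.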
# KB-3-1 tox – qHTS assay for MDR1-selective chemotherapeutics: Primary screen using the parental adenocarcinoma cell KB-3-1 | Potency, µM (series often up to 46.1 µM), actives largely listed as cytotoxic | KB-3-1 viability, CellTiter-Glo ATP luminescence, 72 h | 400,000 compounds, 1.4% hits; further: nearly all actives have a fitted effect of over 60% in size
#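 Multi-concentration cytotoxicity screen in KB-3-1 cells grown in DMEM lacking phenol red with 10% FBS. After 72 h at 37 °C with compound, ATP-dependent luminescence was recorded.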
# HT1080 IDH1KD tx – qHTS for induction of synthetic lethality in tumor cells producing 2HG: qHTS for the HT-1080-IDH1KD cell line; HT-1080 IDH1 knockdown viability, ATP luminescence, 48 h; Potency, µM (highest dose often 46.1 µM), for the others: at the highest dose activity, negative = toxicity, actives largely listed as cytotoxic; 360,000 compounds, 2% hits;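 further: 0% = DMSO wells and -100% = cell-free medium wells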
#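 HT-1080-IDH1KD cells (IDH1 knocked down), 750/well in RPMI with 5% FBS, treated with compound 48 h at 37 degrees C. Viability by CellTiter-Glo luminescence, normalised to DMSO and no-cell wells; concentration-response curves classed.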
# KB-V1 MDR tox – qHTS assay for MDR1-selective chemotherapeutics: Primary screen using the drug-selected MDR subline cells KB-V1 | KB-V1 MDR cells viability, CellTiter-Glo, 72 h | Potency, µM (series often up to 46.1 µM), usual class: cytotoxic | 400,000 compounds, 3.4% hits | AID 1347076, 2019; further: nearly all actives have a fitted effect of over 60% in size
#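 Drug-selected KB-V1 cells, grown in DMEM lacking phenol red with 10% FBS, receive compound titrations; after three days at 37 degrees C, surviving cell ATP is quantified by CellTiter-Glo luminescence and responses normalized and curve-fitted.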
# HT1080NT lethal – qHTS for induction of synthetic lethality in tumor cells producing 2HG: qHTS for the HT-1080-NT fibrosarcoma cell line. HT-1080-NT fibrosarcoma viability, CellTiter-Glo ATP luminescence, 48 h. Potency, µM (highest dose often 46.1 µM), for inactives: at the highest dose activity, negative = less viability, hits mostly cytotoxic. 360,000 compounds, 1.6% hits;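 further: NT is the 2HG producing partner of a matched IDH1 knockdown line; 0% = DMSO-treated cells and -100% = media-only wells without cells; nearly all actives have a fitted effect of over 55% in size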
#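 Compounds were tested in concentration-response format on HT-1080-NT cells for 48 hours at 37 degrees C. Cell viability came from CellTiter-Glo luminescence; curves were classified by r2, response magnitude and activity.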
# DT40 TDP1 CPT – qHTS for Inhibitors of human tyrosyl-DNA phosphodiesterase 1 (TDP1): qHTS in cells in presence of CPT | Potency, µM (top dose mostly 46.2 µM), inactives show top-dose activity change, negative = growth inhibition, hits mostly inhibitors | chicken DT40 Tdp1-/-;hTDP1 cells + 20 nM CPT, ATP luminescence, 48 h | 420,000 compounds, 12% hits; further: nearly all actives have a fitted effect of over 55% in size
#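 Chicken DT40 Tdp1-/- cells stably complemented with human TDP1 were seeded at 400 cells/well in medium containing 20 nM camptothecin, exposed to pin-transferred compounds, and grown at 37 °C for at least 48 hr. Viability was read as ATP luminescence.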
# Starred values were filed as active, the others as inactive; i = inactive; ? = inconclusive; / = not tested or not shown. The call rests on the fitted dose curve; in most records, active means well fitted curve in the direction sought with a large enough effect; inconclusive means small, poorly fitted or top-dose-only effect, or another doubt; inactive means no such curve, though single readings can be large; an effect the other way counts as inactive or inconclusive. Unless noted, on the % scale 0 is the no-effect control and ±100 the full control effect; potency means the concentration at half of the fitted maximal effect.
SMILES,TDP1 cell noCPT,KB-3-1 tox,HT1080 IDH1KD tx,KB-V1 MDR tox,HT1080NT lethal,DT40 TDP1 CPT
COc1ccc(NC(=O)c2cc(-c3ccccc3F)no2)cc1,?,i,/,i,/,-24.6%
COc1cc(C=NO)nc(-c2ccccn2)c1,1.16µM*,?,?,i,-12.4%,1.3µM*
Cc1ccccc1NC(=O)CSc1nc2ccc(NC(=O)c3ccccc3)cc2s1,16.4µM*,i,/,i,/,?
COc1ccc(-n2c(=O)/c(=C\c3cccs3)s/c2=C(/C#N)C(=O)NCCN2CCOCC2)cc1,?,i,1.8%,i,-0.7%,13µM*
CCc1cccc(NC(=O)CCS(=O)(=O)c2ccc(C)cc2)c1,-24.4%,i,/,i,/,?
CCCCCn1c2c(c(=N)c3ccccc31)CCC2,1.46µM*,3.66µM*,2.91µM*,?,?,1.84µM*
Cc1cccc(NC(=O)CSc2nnc3[nH]c(=O)cc(-c4ccccc4)n23)c1C,-10.8%,/,/,/,/,?
CCCCCc1c(-c2ccc(Cl)cc2)ncn1CCc1ccccc1OC,7.31µM*,?,16.4µM*,11.6µM*,?,8.2µM*
CCCCN(CCCC)CCNC(=O)Cn1nc(C)n2c(cc3sccc32)c1=O,?,i,/,i,/,?
O=S(=O)(c1ccc(F)cc1)N(CCO)CC(O)Cn1c2ccccc2c2ccccc21 (configuration not stated),16.4µM*,i,17.8µM*,23.1µM*,?,?
CCOC(=O)C1(Cc2ccccc2C)CCCN(C(=O)c2ccc(CSC)o2)C1 (configuration not stated),?,i,-0.9%,i,-3.8%,?
CCOc1ccccc1NC(=O)c1cccc(NC(=O)C2CCCC2)c1,?,?,-6.8%,?,-2.2%,?
CCOC(=O)CSc1nnc2n(-c3ccccc3)c(=O)c3c4c(sc3n12)COC(C(C)C)C4 (configuration not stated),?,i,/,i,/,?
Cc1cccc(Cc2c(C)nc3nc(SCC(=O)O)nn3c2C)c1,-1.0%,i,-2.5%,?,-2.4%,-1.6%
CN(C(=O)c1cccc(NC(=O)Cc2cccc(NC(=O)C3CCCN(C(=O)C4CCCC4)C3)c2)c1)C1CC1 (configuration not stated),?,i,-0.6%,i,1.6%,-23.9%
COc1c(Cl)cc(Cl)cc1/C=C(\C#N)c1nc2ccccc2[nH]1,/,i,/,i,/,/
COc1cnc(-c2ccccc2)[nH]c1=O,-12.5%,i,-1.8%,i,17.6%,-11.9%
CCOC(=O)c1ccc(NC(=O)CSc2nc3c(c(=O)n2-c2ccccc2OC)SCC3)cc1,11.6µM*,i,6.9%,i,8.1%,?
Cn1c(SCC(=O)Nc2ccc(C(N)=O)cc2)nc2c(c1=O)SCC2,-3.6%,i,8.4%,i,1.5%,7.3%
COC(=O)c1sc(N2C(=O)c3oc4ccc(F)cc4c(=O)c3C2c2ccc(C)cc2)nc1C (configuration not stated),?,?,/,?,/,1.7%
